# Results from the supplement of paper PMC9135407.
# Several values for one entry are separate records, joined by “and”; a condition that tells them apart may be missing. Equal entries are not always repeated. Structures can show the parent of a compound that is named as a salt. Screen size: about 5,800 compounds; about 620 (11%) showed activity. For the sample, actives were picked, then their nearest neighbours and some compounds at random. A number with no mark means an inactive call.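 The calls were made as follows: active = score above a cut-off or among the top three wells of a plate; in these data no inactive exceeds 0.85.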
# Test system: primary human hepatic stellate cells (donor 1)
# Assay: scaled lipid accumulation score (0 = DMSO-like, 1 = nortriptyline-like); higher = stronger HSC inactivation (lipid re-accumulation), active = hit call of the paper
# Conditions: 48 h
# Method: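 Primary lipid accumulation screen in primary human hepatic stellate cell myofibroblasts (donor 1, passage 8) in 384-well plates. 100 nL of library compound was pin-transferred into 30 µL medium in duplicate, and cells were treated for 48 h. The 'Scaled' score combines distance from plate baseline, toxicity and reproducibility penalties, and is normalised to nortriptyline (positive) and DMSO (negative) controls on each plate. A hit is defined as scaled >0.85 or among the top 3 wells per plate.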
# [1] = library stock concentration: 10 mM
# [2] = library stock concentration: 1 mM
# [3] = library stock concentration: 80 uM
# [4] = library stock concentration: 400 uM
# [5] = library stock concentration: 2 mM
# [6] = library stock concentration: 3.33 mM
# [7] = library stock concentration: 6.9 mM
smiles,measurement,setting,value
"COc1ccc2[nH]c3c(c2c1)CCNC3 [6-Methoxy-1,2,3,4-tetrahydro-9H-pyrido[3,4b] indole]",scaled lipid accumulation score,[1],0.691
O=c1ccc2[nH]cc(C3=CCNCC3)c2[nH]1,scaled lipid accumulation score,[1],0.084 and ≤ -0.006
COc1ccc2[nH]cc(C3=CCNCC3)c2c1.COc1ccc2[nH]cc(C3=CCNCC3)c2c1.O=C(O)CCC(=O)O,scaled lipid accumulation score,[1],1.68 (active)
CCCOc1ccc2[nH]cc(C3=CCNCC3)c2n1,scaled lipid accumulation score,[1],0.748
N#Cc1ccc(N2CCN(C(=O)COc3ccc4[nH]cc(CCN)c4c3)CC2)cc1 [Donitriptan hydrochloride],scaled lipid accumulation score,[1],≤ 0
CN1CC[C@@H]2CN3CCc4cccc(c43)[C@@H]2C1 [SDZ SER 082 fumarate],scaled lipid accumulation score,[1],≤ -0.006
CCCCCC(=O)N[C@H]1CCOC1=O [N-hexanoyl-L-Homoserine lactone],scaled lipid accumulation score,[2],≤ 0
CO[C@H](C/C=C\C=C\CC/C=C/C[C@H](C)/C=C/C(=C\C(=O)O)CC(=O)O)/C(C)=C\C=C(/C)C(=O)O [Bongkrekic acid],scaled lipid accumulation score,[2],≤ -0.014
N#CC(C#N)=Cc1ccc(O)cc1 [Tyrphostin-8],scaled lipid accumulation score,library stock concentration: 29.4 mM,≤ -0.012
CC(Cc1ccc(OCC(=O)O)cc1)NCC(O)c1cccc(Cl)c1 (configuration not stated),scaled lipid accumulation score,[1],0.056
COc1cc2c(cc1O)[C@@H]1Cc3ccc(OC)c(O)c3CN1CC2 [Scoulerine],scaled lipid accumulation score,,0.07
"COc1ccc(CC2c3cc(OC)c(OC)cc3CCN2C)cc1OC (racemic) [Laudanosine (R,S)]",scaled lipid accumulation score,,≤ 0
COc1cc2c(cc1O)C(CCc1ccc(Cl)cc1)N(C)CC2.Cl (configuration not stated),scaled lipid accumulation score,[1],0.872 (active)
C/C1=C/C(=O)O[C@@H]2C[C@@H](CC[C@H](C)/C=C\CC1)O[C@@](O)([C@@H]1CSC(=O)N1)C2 [Latrunculin B],scaled lipid accumulation score,library stock concentration: 12.6 mM,0.632
CCCCC/C=C\C/C=C\C/C=C\C/C=C\CCCC(=O)N[C@@H](C)CO [S-1 Methanandamide],scaled lipid accumulation score,[2],≤ 0
CN1C2CC(=O)CC1C(O)C2 (configuration not stated) [6-Hydroxytropinone],scaled lipid accumulation score,,≤ 0
CN1[C@@H](C[C@@H](O)c2ccccc2)CCC[C@H]1C[C@H](O)c1ccccc1 [Lobelanidine hydrochloride],scaled lipid accumulation score,,0.194
O=C(O)C1=CCCN(CCOC(c2ccc(C(F)(F)F)cc2)c2ccc(C(F)(F)F)cc2)C1 [CI 966 hydrochloride],scaled lipid accumulation score,[1],≤ -0.006
CC1=C(O)C(=O)C=C2C1=CC=C1[C@@]2(C)CC[C@@]2(C)[C@@H]3C[C@](C)(C(=O)O)CC[C@]3(C)CC[C@]12C [Celastrol] [listing 1 of 2 here],scaled lipid accumulation score,[3],0.019
same,scaled lipid accumulation score,[4],0.093
same,scaled lipid accumulation score,[1],0.392
O=C1C=C2C(C(C)=C1O)=CC=C3[C@]2(CCC4([C@@H]5C[C@@](CC[C@@]5(CC[C@]34C)C)([C@@](O)=O)C)C)C (some centres not stated) [Celastrol],scaled lipid accumulation score,[5],1.14 (active)
same,scaled lipid accumulation score,[1],1.14 (active)
CC1=C(O)C(=O)C=C2C1=CC=C1[C@@]2(C)CC[C@@]2(C)[C@@H]3C[C@](C)(C(=O)O)CC[C@]3(C)CC[C@]12C [Celastrol] [listing 2 of 2 here],scaled lipid accumulation score,[2],1.34 (active)
CN1CCN(C(=O)O[C@H]2c3nccnc3C(=O)N2c2ccc(Cl)cn2)CC1,scaled lipid accumulation score,[1],0.134
CN1CCN(C(=O)O[C@H]2c3nccnc3C(=O)N2c2ccc(Cl)cn2)CC1 [Eszopiclone],scaled lipid accumulation score,[1],≤ 0
C#CCN[C@H](C)Cc1ccccc1 [R-(-)-Desmethyldeprenyl hydrochloride],scaled lipid accumulation score,[1],≤ 0
CC[C@@H]1C=CC=CC[C@H](C)[C@@H](O)[C@@H](C)C(=O)[C@H](C)[C@@H](O)[C@H](C)C(=O)[C@H](C)[C@@H](O)[C@H](C)C=CC(=O)O[C@H]2[C@@H](C)[C@@H](CC1)O[C@@]1(CC[C@@H](C)[C@@H](C[C@H](C)O)O1)[C@@H]2C,scaled lipid accumulation score,[1],≤ 0
CN1[C@@H]2CC[C@H]1C[C@@H](OC(=O)[C@H](CO)c1ccccc1)C2 [Hyoscyamine (L)],scaled lipid accumulation score,,≤ 0
COc1ccc(C(=O)OC2C[C@H]3CC[C@@H](C2)N3C)cc1OC (some centres not stated) [Convolamine hydrochloride],scaled lipid accumulation score,,0.027
CN1[C@@H]2CC[C@H]1CC(OC(=O)N1Cc3ccccc3NC1=O)C2 (some centres not stated) [DAU 5884 hydrochloride],scaled lipid accumulation score,[1],≤ -0.001
CN1[C@@H]2CC[C@H]1C[C@@H](OC(=O)C(CO)c1ccccc1)C2 (some centres not stated),scaled lipid accumulation score,[1],≤ 0
CN1[C@@H]2CC[C@H]1C[C@@H](OC(=O)C(CO)c1ccccc1)C2 (some centres not stated) [Atropine sulfate monohydrate],scaled lipid accumulation score,,0.118
CCC(Oc1ccc(Cl)cc1)C(=O)OC1CC2CCC(C1)N2C.O=C(O)/C=C\C(=O)O (configuration not stated) [SM-21 maleate],scaled lipid accumulation score,[1],0.886 (active)
CN1[C@@H]2CC[C@H]1C[C@@H](OC(=O)[C@H](CO)c1ccccc1)C2 [L-Hyoscyamine],scaled lipid accumulation score,[1],≤ -0.07
CN1[C@@H]2CC[C@H]1C[C@@H](OC(=O)[C@H](CO)c1ccccc1)C2 [Hyoscyamine],scaled lipid accumulation score,[6],≤ 0
same,scaled lipid accumulation score,[7],≤ -0.001
same,scaled lipid accumulation score,[1],≤ 0 and 0.017
CN1[C@@H]2CC[C@H]1C[C@@H](OC(=O)C(CO)c1ccccc1)C2 (some centres not stated) [Atropine],scaled lipid accumulation score,[6],≤ 0
same,scaled lipid accumulation score,[1],≤ 0
CN1[C@@H]2CC[C@H]1C[C@@H](OC(=O)C(CO)c1ccccc1)C2 (some centres not stated) [Atropine sulfate],scaled lipid accumulation score,library stock concentration: 5.2 mM,0.019
same,scaled lipid accumulation score,[7],0.018
same,scaled lipid accumulation score,[1],0.196 and ≤ 0
CC(C(=O)OC1CC2CCC(C1)N2C)c1ccc(Br)cc1.O=C(O)/C=C\C(=O)O (configuration not stated) [PG-9 maleate],scaled lipid accumulation score,[1],0.958 (active)
CNCC(O)c1ccc(O)c(OC)c1 (stereo not drawn) [Metanephrine hydrochloride DL],scaled lipid accumulation score,,0.001
"CCCCCC1OC1C/C=C\CCCCCCCC(=O)O (configuration not stated) [Leukotoxin B (12,13-EODE)]",scaled lipid accumulation score,library stock concentration: 100 uM,≤ -0.021
CCCCCC[C@H]1C(=O)O[C@H](C)[C@H](NC(=O)c2cccc(NC=O)c2O)C(=O)O[C@@H](C)[C@@H]1OC(=O)CC(C)C [Antimycin A],scaled lipid accumulation score,,0.274
"CCCCC/C=C\C/C=C\C/C=C\C/C=C\CCCC(=O)N(C)C [Arachidonoyl-N,N-dimethyl amide]",scaled lipid accumulation score,[2],0.01
CC(N)C(O)c1ccccc1 (configuration not stated) [Phenylpropanolamine hydrochloride],scaled lipid accumulation score,,≤ 0
same,scaled lipid accumulation score,library stock concentration: 10.7 mM,≤ -0.001
CC(N)C(O)c1ccccc1 (configuration not stated) [Phenylpropanolamine],scaled lipid accumulation score,library stock concentration: 13.2 mM,≤ 0
C=C[C@H]1CN2CC[C@H]1C[C@H]2[C@H](OC(=O)OCC)c1ccnc2ccc(OC)cc12 [Quinine ethyl carbonate],scaled lipid accumulation score,library stock concentration: 5 mM,≤ -0.001
same,scaled lipid accumulation score,[1],0.318
CN1C[C@H](C(=O)N[C@]2(C)O[C@@]3(O)[C@@H]4CCCN4C(=O)[C@H](Cc4ccccc4)N3C2=O)C[C@@H]2c3cccc4[nH]cc(c34)C[C@H]21 [Dihydroergotamine tartrate],scaled lipid accumulation score,,0.119
CC(C)[C@@]1(NC(=O)[C@@H]2C[C@@H]3c4cccc5[nH]cc(c45)C[C@H]3N(C)C2)O[C@@]2(O)[C@@H]3CCCN3C(=O)[C@H](Cc3ccccc3)N2C1=O [Dihydroergocristine mesylate],scaled lipid accumulation score,,0.232
same,scaled lipid accumulation score,[1],0.54
CN1C[C@H](C(=O)N[C@]2(C)O[C@@]3(O)[C@@H]4CCCN4C(=O)[C@H](Cc4ccccc4)N3C2=O)C[C@@H]2c3cccc4[nH]cc(c34)C[C@H]21 [Dihydroergotamine mesylate],scaled lipid accumulation score,library stock concentration: 2.9 mM,≤ 0
same,scaled lipid accumulation score,[1],0.16 and 0.216
CN1C[C@H](C(=O)N[C@]2(C)O[C@@]3(O)[C@@H]4CCCN4C(=O)[C@H](Cc4ccccc4)N3C2=O)C[C@@H]2c3cccc4[nH]cc(c34)C[C@H]21.CS(=O)(=O)O [Dihydroergotamine methanesulfonate],scaled lipid accumulation score,[1],1.06 (active)
FC(F)(F)c1cccc(C2=CCN(CCc3ccc4ccccc4c3)CC2)c1 [Xaliproden hydrochloride],scaled lipid accumulation score,[1],0.229
CC(N)Cc1cnc[nH]1 (configuration not stated),scaled lipid accumulation score,[1],0.028
CN1CC[C@]23CCCC[C@H]2[C@H]1Cc1ccc(O)cc13,scaled lipid accumulation score,library stock concentration: 9.9 mM,≤ 0
CC(=O)O[C@H]1C[C@@H]2CC[C@@H]3[C@H](CCC4(C)[C@H]3C[C@H]([N+]3(C)CCCCC3)[C@@H]4OC(C)=O)C2(C)C[C@@H]1[N+]1(C)CCCCC1 (some centres not stated) [Pancuronium Br],scaled lipid accumulation score,library stock concentration: 3.5 mM,≤ -0.006
Cc1n[nH]c2ccc(-c3cncc(OC[C@@H](N)Cc4c[nH]c5ccccc45)c3)cc12,scaled lipid accumulation score,[4],1 (active)
Cc1[nH]nc2ccc(-c3cncc(OC[C@@H](N)Cc4c[nH]c5ccccc45)c3)cc12,scaled lipid accumulation score,[3],0.308
same,scaled lipid accumulation score,[5],0.593
same,scaled lipid accumulation score,[1],0.427
CNC(Cc1c[nH]c2ccccc12)C(=O)O (configuration not stated) [Abrine (l)],scaled lipid accumulation score,[1],≤ 0
C[N+]1(C)C2CCC1CC(OC(=O)c1c[nH]c3ccccc13)C2 (configuration not stated) [3-Tropanylindole-3-carboxylate methiodide],scaled lipid accumulation score,[1],≤ 0
c1ccc2c(c1)Sc1ccccc1N2CC1CN2CCC1CC2 (configuration not stated),scaled lipid accumulation score,[1],1.03 (active)
O=C(N[C@H]1CN2CCC1CC2)c1ccc(Cl)cc1,scaled lipid accumulation score,[1],≤ -0.001 and 0.156
Cn1cc(C(=O)C(=O)N[C@H]2CN3CCC2CC3)c2ccccc21,scaled lipid accumulation score,[1],0.403
